Epigenetic derep – regulators of epigenetic silencing causing reporter derepression in mouse cells; actives 0.2% (n = 280,000); Potency, µM (highest dose often 53.9 µM), for inactives: at the highest dose GFP activation, hits mostly activators; AID 1865; murine LDR cells, GFP reporter derepression, 30 h; also: potency is read from the fitted curve at half-maximal effect; % of control where 0% means no effect; nearly all actives have a fitted effect of over 60% in size
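Murine LDR cells carrying a silenced, genomically integrated CMV-driven GFP reporter were exposed to compound for 30 hours at 37 C. After PBS washes, GFP-positive cells (20–120 um objects) were counted by laser-scanning microplate cytometry.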
PINK1 expr mod – PINK1 expression modulation; actives 0.2% (n = 410,000); PINK1 immunofluorescence, high-content cytometry, 24 h; Potency, µM (doses to about 76.6 µM), for the others: at the top dose activation (PINK1 increase), usual class: activators; active = well fitted activation curve with a large enough effect; inconclusive = small, poorly fitted or top-dose-only effect; cell line not stated here; also: potency is read from the fitted curve at half-maximal effect; % of control where 0% means no effect; nearly all actives have a fitted effect of over 65% in size
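Stable cell line, 250 cells/well, 12 h attachment; compounds pinned at 5 concentrations, 24 h; CCCP control. Fixed with nuclear dye, primary antibodies 12 h at 10 degrees C, secondary plus cell stain; laser-scanning cytometer read.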
IL2 activator – activators of IL-2; IL-2 activation reporter assay, cell-based qHTS; stimulated with anti-CD3/CD4/CD28 beads; in transgenic mouse T cells; activation, % (series mostly up to about 46 µM); actives 0.065% (n = 360,000); in the data active = activation above about 50%; inconclusive = mostly about 30% to 49%; also: 0% is about no effect
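Quantitative HTS in unstimulated transgenic mouse T cells, with memory T cells as non-tolerant control and PMA/ionomycin as tolerance-bypass control. Compound pretreatment lasted 60 minutes before 18 h bead stimulation; EGFP/DsRed fluorescence read.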
B2AR arrestin – beta2AR (human) beta-arrestin recruitment activity | P07550 | beta-arrestin recruitment to beta2AR, cell-based reporter | Potency, µM (series often up to 46.1 µM), for inactives: at the top dose activation, usual class: activators | actives 0.02% (n = 330,000) | AID 492947;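 also: potency is read from the fitted curve at half-maximal effect; 0% = DMSO controls and full agonism = EC100 isoproterenol or metaproterenol; nearly all actives have a fitted effect of over 65% in size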
Target sequence (P07550 whole entry, looked up): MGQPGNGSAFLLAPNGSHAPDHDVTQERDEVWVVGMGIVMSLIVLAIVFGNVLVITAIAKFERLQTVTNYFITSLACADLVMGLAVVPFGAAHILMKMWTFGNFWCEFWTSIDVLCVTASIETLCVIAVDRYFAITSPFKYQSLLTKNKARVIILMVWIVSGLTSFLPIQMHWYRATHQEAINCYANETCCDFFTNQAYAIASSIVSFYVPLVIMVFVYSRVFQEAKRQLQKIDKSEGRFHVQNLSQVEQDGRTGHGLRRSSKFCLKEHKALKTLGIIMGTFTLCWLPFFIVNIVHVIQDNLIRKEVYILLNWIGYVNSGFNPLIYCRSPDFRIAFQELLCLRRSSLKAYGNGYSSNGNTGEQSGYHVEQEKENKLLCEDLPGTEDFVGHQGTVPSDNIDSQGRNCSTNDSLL
PKM2 activator – activators of human pyruvate kinase M2 | P14618 | purified PKM2, Kinase-Glo ATP luminescence, activation; response scale: 0% is enzyme alone, no compound | Potency, µM (doses to about 57.5 µM), for the others: at the top dose activation, hits mostly activators | actives 0.34% (n = 260,000) | AID 1631; also: potency is read from the fitted curve at half-maximal effect; % is scaled to controls: 0 for no effect and ±100 for the full control effect; nearly all actives have a fitted effect of over 55% in size
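Purified hPK-M2 (>95%) run at intermediate activity with 0.1 mM ADP and 0.5 mM PEP in 50 mM imidazole pH 7.2, KCl, MgCl2; 1 h room temperature. ATP formed read by Kinase-Glo luminescence; normalized to uninhibited and no-enzyme controls.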
* hit, by the source's call; ? = inconclusive; . = no result shown; [ ] = another dose, or the depositor's remark. A selection: hits, their analogues and other compounds. The true share with any hit is near 0.58%. Unless noted, calls follow the shape of the dose curve; as a rule, active = well fitted curve in the direction sought with a large enough effect; inconclusive = small, poorly fitted or top-dose-only effect, or another doubt; inactive = no such curve, though single readings can be large; an effect the other way counts as inactive or inconclusive.

SMILES	Epigenetic derep	PINK1 expr mod	IL2 activator	B2AR arrestin	PKM2 activator
COc1ccc(NC(=O)c2sc3nc(C(F)(F)F)cc(C)c3c2N)cc1OC	14µM*	40µM*	.	.	.
CC(C)n1c(SCC(=O)Nc2ccccc2)nc2c1c(=O)[nH]c(=O)n2C	2%	-2%	-1	-1%	8.9µM*
CCCC[C@@H](C=O)NC(=O)[C@H](CC(C)C)NC(=O)[C@H](CC(C)C)NC(C)=O	11µM*	.	.	.	.
Cc1ccc(C(=O)Nc2cccc(-c3nc(CNC(=O)c4ccc(F)cc4Cl)c(C)o3)c2)s1	.	0%	.	.	.
Cn1cnnc1Sc1cc(N2CCN(S(=O)(=O)c3ccc(Cl)c(Cl)c3)CC2)ccc1[N+](=O)[O-]	2%	1%	2	8%	2.8µM*
COc1cc(-c2cnc3ccccc3c2)cc2c1OCCN(C(=O)CCC(=O)c1ccc(F)cc1)C2	.	0%	.	.	.
NC(=S)N/N=C/c1ccccc1OC(=O)c1cc2ccccc2oc1=O	.	-1%	0	13µM*	-4%[0.46 µM]
COc1ccc(F)c(CN2CCC3(CCC(CNC(=O)c4cc(C)nn4C)O3)CC2)c1 (centres undefined)	.	1%	.	.	.
CCOC(=O)c1cc([N+](=O)[O-])sc1NC(=O)c1ccc(S(=O)(=O)N2CC3(C)CC2CC(C)(C)C3)cc1 (centres undefined)	2%	2.5µM*	4	0%	-5%
O=C(CSc1nc2ccccc2c(=O)n1-c1ccc(F)cc1)Nc1ccc(N2CCOCC2)cc1	10%	4%	1	-3%	-1%
COCCN1CCN(C(=O)c2cnn(-c3nccc(-c4ccco4)n3)c2C2CC2)CC1	.	0%	.	.	.
Cc1ccc2nc(/C(C#N)=C/c3ccc(-c4ccccc4C(=O)O)o3)[nH]c2c1	.	0%	?	0%	.
COc1cccc(NC(=O)CSc2ccc3nnc(-c4ccccn4)n3n2)c1	.	3%	0	-1%	23%
CCCCCCc1cc2cc(-c3nnc(-c4ccccc4OC)o3)c(=O)oc2cc1O	?	?	10	0%	1%
Cc1ccc(Sc2c(CO)c(-c3ccccc3)nn2C)cc1	2%	1%	0	0%	12%
CCOc1ccc(S(=O)(=O)Nc2ccccc2C(=O)Nc2ccccc2N2CCOCC2)cc1	-5%	11µM*	-2	0%	-3%
Cc1cc2[nH]c(=O)c(=O)[nH]c2cc1S(=O)(=O)Nc1cccc(Cl)c1C	.	2%	-2	-1%	16µM*
CCNc1nc(NCC)nc(-n2nc(C)cc2C)n1	0%	0%[38.3 µM]	-2	7.9µM*	-3%
Cc1cc(C)n(-c2cccc(C(=O)NCC3Cc4cc(Cl)cc(-c5cnccn5)c4O3)c2)n1 (centres undefined)	.	0%	.	.	.
COc1ccc(C2C=C(c3ccc(Cl)cc3)Nc3nc(-c4ccc(Cl)cc4)nn32)cc1 (centres undefined)	2%	16µM*	.	.	.
CCc1c(C(=O)NCc2ccccc2Cl)[nH]c(C)c1C(C)=O	0%	1%	0	0%	2%
Cc1ccc(C(=O)N2CCOc3ccc(CN4CCN(Cc5ccccn5)CC4)cc3C2)cc1	.	0%	.	.	.
CCn1c(SCC(=O)Nc2ccccc2)nc2c1c(=O)n(C)c(=O)n2C	0%	22%[38.3 µM]	-2	0%	7.9µM*
COc1ccc(-c2nnc(SCC(=O)Nc3cccc(C)c3)s2)cc1	3%	0%	.	.	.
O=C(NCCNc1nccc(C(F)(F)F)n1)c1cccc(C(F)(F)F)c1	1%	1%	1	0%	-1%
SMILES	Epigenetic derep	PINK1 expr mod	IL2 activator	B2AR arrestin	PKM2 activator
COc1cccc2ccc(CN3CCC4(CC3)c3ccccc3[C@@H](NC(=O)c3ccccc3)[C@@H]4O)nc12	.	0%	.	.	.
CCOc1ccc2cc(-c3nnc(Nc4ccccc4F)s3)c(=O)oc2c1	3.5µM*	0%	.	.	.
O=C(Oc1ccc2c(c1)OCO2)c1ccc(Br)c(S(=O)(=O)N2CCOCC2)c1	0%	11µM*	3	0%	-4%
COc1cc(CNc2nc(C)c(-c3ccn(C4Cc5ccccc5C4)n3)s2)cc2c1OCO2	.	6%	.	.	.
COCCn1c(SCC(=O)Nc2ccccc2)nc2c1c(=O)[nH]c(=O)n2C	-1%	0%	-3	0%	6.3µM*
O=C(Nc1ncc(S(=O)(=O)c2ccc([N+](=O)[O-])cc2)s1)c1cccnc1	9%	2%	1	-1%	11%
COc1ccccc1C1CN(Cc2cccc3nccnc23)Cc2ccccc2O1 (centres undefined)	.	0%	.	.	.
Cc1ccc(S(=O)(=O)/N=C(/Nc2ccc([N+](=O)[O-])cc2[N+](=O)[O-])c2ccccc2)cc1	.	35µM*	-2	0%	.
COc1cc(N2CCCC2)c(OC)cc1/C=C(/C#N)c1ccc(F)cc1	14µM*	3%	2	-1%	-20%
Cn1c(CCNC(=O)c2ccco2)nc2cc(NS(=O)(=O)c3ccc(Cl)cc3)ccc21	-2%	-7%[38.3 µM]	-2	-1%	16µM*
COc1ccc(NC(=O)NC(C)c2ccncc2)cc1OC (centres undefined)	0%	11µM*	-2	0%	4%
Cc1c(C(=O)NCCCN2CCCC2=O)cnn1-c1ncc2c(n1)-c1ccccc1CC2	.	-1%	.	.	.
O=C(O)CNS(=O)(=O)c1ccc2c(c1)C(=O)c1cc(S(=O)(=O)NCC(=O)O)ccc1-2	.	-1%	0	0%	-3%[11.5 µM]
Cc1ccc(Nc2ccc3cc(S(=O)(=O)N4CCC(C)CC4)ccc3n2)c(Cl)c1	-1%	-1%	.	.	.
O=C(Nc1ccc(C(=O)OCc2cc(=O)n3nc(C4CC4)sc3n2)cc1)c1cccc(Cl)c1	9%	1%	.	.	.
NC1=NC(=O)/C(=C/c2ccccc2OS(=O)(=O)c2ccccc2)S1	-2%	?	0	0%	2%
N#C/C(=N\Nc1cccc([N+](=O)[O-])c1)C(=O)c1ccc(Br)cc1	-1%	4.5µM*	-1	0%	1%
COc1ccc(S(=O)(=O)N2CCN(S(=O)(=O)c3ccc4c(c3)OCCO4)CC2)cc1C	-1%	0%	2	0%	3.5µM*
O=C(Nc1cccc(Cl)c1)C1C2CCC3C(CCC21)C3(Cl)Cl (centres undefined)	0%	22µM*	0	-1%	4%
O=c1c[n+]([O-])c2ccccc2n1OCc1ccccn1	?	1%	4	-1%	0%
COc1ccccc1C1CN(Cc2cccnc2)Cc2ccccc2O1 (centres undefined)	.	1%	.	.	.
COc1ccc(N=Cc2sc(O)c3ccccc23)cc1	10µM*	4%	?	0%	8%
CN(C)c1ccc(/C=N/NC(=O)c2cnc3ccccc3c2)cc1	?	8%	170*	0%	-2%
CCCCCCc1cc2cc(S(=O)(=O)c3ccc(F)cc3)c(=O)oc2cc1O	1%	40µM*	0	0%	8%
CCCCn1c(N)c(Sc2ccc(C)cc2)c(=O)[nH]c1=O	-2%	0%	1	0%	16µM*
COCC(=O)Nc1cc(C(=O)N2CCCCC2c2nccn2C)cc2nc(-c3ccccc3)n(C)c12 (centres undefined)	.	-1%	.	.	.
Cc1cccc2cc(C#N)c(SCC(=O)N3CC(=O)Nc4ccccc43)nc12	20µM*	4%	0	0%	-5%

Source: PubChem BioAssay
